# Experimental data as given in PubChem BioAssay AID651598 (Sanford-Burnham Center for Chemical Genomics, 2012).
# “And” between values parts separate entries of the source, which are not always exact repeats. Equal values may be shown once.
# Target: Apelin receptor (Homo sapiens) (UniProt P35414)
# Assay: APJ beta-arrestin recruitment blockade alongside CXCR6 – cell-based, DiscoveRx, panel, CHO-K1, counter-screen for CXCR6 antagonist project, SAR follow-up (AID 651598)
# Conditions: CHO-K1 PathHunter beta-arrestin luminescence, antagonist mode; run 6, at 80 µM (top of the series)
# Sequence of Apelin receptor (Homo sapiens) (P35414 whole entry, looked up): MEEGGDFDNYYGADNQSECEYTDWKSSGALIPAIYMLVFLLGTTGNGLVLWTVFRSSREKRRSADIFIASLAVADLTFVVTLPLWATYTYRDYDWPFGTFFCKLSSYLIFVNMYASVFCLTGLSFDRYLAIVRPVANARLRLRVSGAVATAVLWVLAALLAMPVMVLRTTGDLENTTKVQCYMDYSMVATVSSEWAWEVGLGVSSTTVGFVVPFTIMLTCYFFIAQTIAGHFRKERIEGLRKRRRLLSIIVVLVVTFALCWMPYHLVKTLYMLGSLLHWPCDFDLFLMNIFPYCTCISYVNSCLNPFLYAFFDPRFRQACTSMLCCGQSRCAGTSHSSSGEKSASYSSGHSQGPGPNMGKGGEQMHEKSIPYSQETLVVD
row,SMILES,inhibition
1,COc1cc(C(=O)NC2CCN(CC(=O)Nc3ccccc3)CC2)cc(OC)c1OC,-2.93%
2,COc1cc(C(=O)NC2CC3CCCC(C2)N3CC(=O)Nc2ccccc2)cc(OC)c1OC (stereo not drawn),9.24% and -4.02% and 20.6%
3,COc1cc(C(=O)NC2CC3CCC(C2)N3CC(=O)Nc2ccccc2)cc(OC)c1OC (stereo not drawn),10.4% and -17.1%
